# Assay results published in PubChem BioAssay (NCATS).
# Inconclusive results are not listed. Where a call stands in place of a potency, no number is given. Activity calls are given as the source filed them. Unless noted, calls come from the whole dose curve; as a rule, active = well fitted curve in the direction sought with a large enough effect; inconclusive = small, poorly fitted or top-dose-only effect, or another doubt; inactive = no such curve, though single readings can be large; an effect the other way counts as inactive or inconclusive.
# Key:
# [1] = P-glycoprotein substrates identified in KB-8-5-11 adenocarcinoma cell line, qHTS therapeutic library screen (AID 1346987); note: nearly all actives have a fitted effect of over 65% in size; note: potency is the fitted concentration of half-maximal effect
# In short: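 Compounds are pinned in dose-response onto KB-8-5-11 cells (500 cells/well, colchicine-free medium) and left 72 h at 37 degree C. CellTiter-Glo luminescence then yields AC50 values.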
# [2] = Natriuretic polypeptide receptor (hNpr1) antagonism - Pilot counterscreen GloSensor control cell line (AID 1347045; calls by dose curve; note: series mostly up to about 38 µM)
# In short: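 Control counterscreen: luciferase cGMP-biosensor HEK293 cells (no Npr1) received compound for 30 min at room temperature after GloSensor substrate loading. Luminescence was measured before and 20 min after soluble guanylyl cyclase activation by 50 uM nitroprusside.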
# [3] = target: Atrial natriuretic peptide receptor 1 (Homo sapiens) (UniProt P16066); test: Natriuretic polypeptide receptor (hNpr1) antagonism - Pilot screen (AID 1347049; calls by dose curve;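 note: HEK293 cells with hNpr1 and GloSensor cGMP luciferase stimulated by 0.1 nM hNppA; agonist-evoked cGMP luminescence read 20 min after hNppA addition; series mostly up to about 58 µM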)
# In short: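 Cells expressing receptor plus cGMP biosensor are seeded and incubated overnight at 37C, then loaded with GloSensor reagent (2% final) at room temperature for 2 h. Library compounds go on for 30 min. A pre-read precedes agonist (hNppA, 0.1 nM final) and a 20-min readout.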
# [4] = target: Atrial natriuretic peptide receptor 2 (Homo sapiens) (UniProt P20594); test: Natriuretic polypeptide receptor (hNpr2) antagonism - Pilot subtype selectivity assay (AID 1347050; calls by dose curve)
# In short: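 Read-out: GloSensor luminescence (CCD imager), baseline vs post-stimulation. HEK293 cells expressing hNpr2; compounds pre-incubated 30-50 min at ambient temperature; hNppC 1 nM final, 20 min.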
# [5] = NS1 protein of Zika virus - qHTS assay to identify small molecule inhibitors in human HEK 293 cells (AID 1347053); note: nearly all actives have a fitted effect of over 55% in size; note: potency is the fitted concentration of half-maximal effect
# In short: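 Readout was TR-FRET using paired anti-NS1 antibodies after 24 h infection of HEK 293 cells with ZIKV MR766 (MOI = 0.5). Compound preceded virus by 1 h; reduced signal reflects lower NS1 expression.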
# [6] = target: T1, Tyrosine-protein phosphatase non-receptor type substrate 1 (Homo sapiens) + Leukocyte surface antigen CD47 (Homo sapiens) (UniProt P78324+Q08722); test: CD47-SIRPalpha protein protein interaction - HTRF assay qHTS validation (AID 1347058; active = well fitted curve in the direction sought with a large enough effect in the signal ratio, not every such curve was filed as active; the % refers to the signal ratio; note: series mostly up to about 38 µM)
# In short: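 Soluble extracellular domains (6His-CD47, Avi-tag-biotinylated SIRPalpha) in PBS pH 7.4 with 0.05% IGEPAL CA-630. Compounds were preincubated 30 min at RT with CD47 and anti-His-Eu, then SIRPalpha and SAV-XL665 were added. TR-FRET 665/615 ratio.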
# [7] = target: T1, Tyrosine-protein phosphatase non-receptor type substrate 1 (Homo sapiens) + Leukocyte surface antigen CD47 (Homo sapiens); test: CD47-SIRPalpha protein protein interaction - Alpha assay qHTS validation (AID 1347059);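 note: bead proximity luminescence from CD47 binding SIRPalpha after compound preincubation with SIRPalpha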
# In short: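 In PBS (pH 7.4) with 0.05% IGEPAL CA-630, compound is preincubated with biotin-Avi-SIRPalpha ectodomain before His-CD47 ectodomain and affinity beads are added. Light-protected room-temperature incubations; AlphaScreen readout.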
# [8] = target: Parathyroid hormone/parathyroid hormone-related peptide receptor (Homo sapiens) (UniProt Q03431); test: qHTS for PTHR1 Agonists: Optimization Screen against the NCGC LOPAC library (AID 1347079);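 note: GloSensor cAMP luminescence in HEK-293 GP2 cells expressing human PTHR1 with IBMX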
# In short: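 HEK-293 GP2 cells, PTHR1 + GloSensor cAMP; 3000 cells/well, o/n. Luciferin + IBMX 0.5mM each (stock), 1 hr 37C. Cpd titration, 1 hr 37C. Lum after 15 min RT. Ctrl M-PTH(1-15) top 10uM.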
# [9] = target: Nucleoprotein (Lymphocytic choriomeningitis virus (strain Armstrong)) (UniProt P09992); test: qHTS for Inhibitors of the Functional Ribonucleoprotein Complex (vRNP) of Lymphocytic Choriomeningitis Arenaviruses (LCMV): LCMV Primary Screen - GLuc reporter signal (AID 1347086; calls by dose curve; note: nearly all actives have a fitted effect of over 70% in size; note: potency is the fitted concentration of half-maximal effect)
# [10] = qHTS of pediatric cancer cell lines to identify multiple opportunities for drug repurposing: Primary screen for TC32 cells (AID 1347089); note: nearly all actives have a fitted effect of over 60% in size
# In short: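 qHTS, TC32, 48 h drug treatment, CellTiter-Glo luminescence as a proxy for metabolically active cells; primary top concentration 46 µM (MIPE 11-pt, NPC 8-pt); confirmatory 11-pt.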
# [11] = qHTS of pediatric cancer cell lines to identify multiple opportunities for drug repurposing: Primary screen for SJ-GBM2 cells (AID 1347091); note: potency is the fitted concentration of half-maximal effect
# In short: (§1)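 Eight- or eleven-point concentration series, 48 h treatment at 37 degrees C in growth media; readout CellTiter-Glo luminescence. Potency and efficacy were taken from the concentration-response curves.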
# [12] = qHTS of pediatric cancer cell lines to identify multiple opportunities for drug repurposing: Primary screen for SK-N-MC cells (AID 1347093); note: potency is the fitted concentration of half-maximal effect
# In short: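 Metabolically active cells were quantified by ATP-dependent luminescence (CellTiter-Glo, 15 min at room temperature) following 48 h treatment. Cells had been plated at 500-1,000 per well and settled for 5 h beforehand.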
# [13] = qHTS of pediatric cancer cell lines to identify multiple opportunities for drug repurposing: Primary screen for BT-37 cells (AID 1347094); note: potency is the fitted concentration of half-maximal effect
# In short: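 Cells seeded at 500-1,000 cells/well in growth media, rested 5 hours at 37 degrees C, 5% CO2, then dosed; MIPE compounds at 11-point (from 0.78 nM) and NPC at 8-point (from 0.59 nM) final concentrations. Viability by CellTiter-Glo luminescence after 48 hours.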
# [14] = P-glycoprotein substrates identified in KB-3-1 adenocarcinoma cell line, qHTS therapeutic library screen (AID 1346986); note: nearly all actives have a fitted effect of over 60% in size
# In short: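 72 h cell-killing screen, 500 cells/well, CellTiter-Glo luminescence. Paired lines KB-3-1/KB-8-5-11; P-gp dependence checked by tariquidar co-treatment and HEK-293 MDR-19 versus empty-vector cells.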
# [15] = qHTS for Inhibitors of the Functional Ribonucleoprotein Complex (vRNP) of Lassa (LASV) Arenavirus: LASV Primary Screen - GLuc reporter signal (AID 1347082; calls by dose curve; tested in HEK293 reporter line; note: nearly all actives have a fitted effect of over 60% in size; note: potency is the fitted concentration of half-maximal effect)
# [16] = qHTS for Inhibitors of the Functional Ribonucleoprotein Complex (vRNP) of Lassa (LASV) Arenavirus: Viability assay - alamar blue signal for LASV Primary Screen (AID 1347083; calls by dose curve; tested in HEK293 reporter line; note: nearly all actives have a fitted effect of over 80% in size; note: potency is the fitted concentration of half-maximal effect)
# [17] = qHTS for Inhibitors of the Functional Ribonucleoprotein Complex (vRNP) of Lymphocytic Choriomeningitis Arenaviruses (LCMV): Viability assay - alamar blue signal for LCMV Primary Screen (AID 1347085; calls by dose curve; tested in HEK293 reporter line; note: nearly all actives have a fitted effect of over 80% in size; note: potency is the fitted concentration of half-maximal effect)
# [18] = qHTS of pediatric cancer cell lines to identify multiple opportunities for drug repurposing: Primary screen for A673 cells (AID 1347092); note: nearly all actives have a fitted effect of over 45% in size; note: potency is the fitted concentration of half-maximal effect
# In short: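 Luminescence from CellTiter-Glo, taken after 15 min at room temperature, served as the proxy for metabolically active cells following 48 h treatment. Both potency and efficacy were taken from curves fitted to the titration data.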
# [19] = qHTS of pediatric cancer cell lines to identify multiple opportunities for drug repurposing: Primary screen for DAOY cells (AID 1347090); note: nearly all actives have a fitted effect of over 55% in size; note: potency is the fitted concentration of half-maximal effect
# In short: as §1
# Atrial natriuretic peptide receptor 1 (Homo sapiens), sequence (P16066 whole entry, looked up): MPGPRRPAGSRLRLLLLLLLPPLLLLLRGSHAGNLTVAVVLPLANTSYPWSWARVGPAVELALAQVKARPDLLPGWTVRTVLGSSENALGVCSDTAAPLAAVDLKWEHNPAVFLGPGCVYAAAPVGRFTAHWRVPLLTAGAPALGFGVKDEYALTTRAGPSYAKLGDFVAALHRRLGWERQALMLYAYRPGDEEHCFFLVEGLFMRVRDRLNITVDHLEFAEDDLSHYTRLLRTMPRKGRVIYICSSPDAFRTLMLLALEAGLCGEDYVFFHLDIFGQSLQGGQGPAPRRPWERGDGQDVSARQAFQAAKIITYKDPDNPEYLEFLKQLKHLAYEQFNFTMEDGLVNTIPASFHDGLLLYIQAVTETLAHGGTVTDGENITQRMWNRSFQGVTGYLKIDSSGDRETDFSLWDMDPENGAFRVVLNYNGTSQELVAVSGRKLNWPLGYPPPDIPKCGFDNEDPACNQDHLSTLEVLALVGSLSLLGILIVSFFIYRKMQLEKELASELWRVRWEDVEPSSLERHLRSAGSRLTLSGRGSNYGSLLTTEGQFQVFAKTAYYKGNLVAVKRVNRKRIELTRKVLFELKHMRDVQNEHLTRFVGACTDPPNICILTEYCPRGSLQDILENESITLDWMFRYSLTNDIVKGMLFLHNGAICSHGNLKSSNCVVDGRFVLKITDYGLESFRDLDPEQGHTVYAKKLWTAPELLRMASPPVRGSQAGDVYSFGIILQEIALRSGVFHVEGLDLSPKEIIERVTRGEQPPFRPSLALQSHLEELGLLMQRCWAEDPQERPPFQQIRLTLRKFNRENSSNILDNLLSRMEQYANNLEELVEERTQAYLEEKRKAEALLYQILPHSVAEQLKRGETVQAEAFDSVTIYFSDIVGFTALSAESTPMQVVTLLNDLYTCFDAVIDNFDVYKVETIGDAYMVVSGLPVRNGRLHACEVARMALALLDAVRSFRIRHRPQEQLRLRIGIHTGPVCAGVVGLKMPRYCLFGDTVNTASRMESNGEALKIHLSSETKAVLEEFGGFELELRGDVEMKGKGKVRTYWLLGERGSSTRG
# Nucleoprotein (Lymphocytic choriomeningitis virus (strain Armstrong)), sequence (P09992 whole entry, looked up): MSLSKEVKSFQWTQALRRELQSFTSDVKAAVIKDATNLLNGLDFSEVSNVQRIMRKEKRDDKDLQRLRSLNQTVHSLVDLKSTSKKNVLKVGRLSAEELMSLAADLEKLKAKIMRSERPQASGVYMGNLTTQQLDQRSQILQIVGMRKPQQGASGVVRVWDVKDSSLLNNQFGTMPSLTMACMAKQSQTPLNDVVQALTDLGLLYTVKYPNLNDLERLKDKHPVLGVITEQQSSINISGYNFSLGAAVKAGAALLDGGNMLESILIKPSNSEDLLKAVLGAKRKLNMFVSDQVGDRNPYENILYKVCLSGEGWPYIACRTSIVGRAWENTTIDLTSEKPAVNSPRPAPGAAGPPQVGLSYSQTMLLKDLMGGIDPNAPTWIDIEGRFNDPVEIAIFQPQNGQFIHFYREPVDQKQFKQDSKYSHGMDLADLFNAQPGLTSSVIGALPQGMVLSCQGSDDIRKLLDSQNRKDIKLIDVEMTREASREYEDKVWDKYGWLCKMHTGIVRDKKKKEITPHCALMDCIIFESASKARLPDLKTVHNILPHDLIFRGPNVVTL
# Atrial natriuretic peptide receptor 2 (Homo sapiens), sequence (P20594 whole entry, looked up): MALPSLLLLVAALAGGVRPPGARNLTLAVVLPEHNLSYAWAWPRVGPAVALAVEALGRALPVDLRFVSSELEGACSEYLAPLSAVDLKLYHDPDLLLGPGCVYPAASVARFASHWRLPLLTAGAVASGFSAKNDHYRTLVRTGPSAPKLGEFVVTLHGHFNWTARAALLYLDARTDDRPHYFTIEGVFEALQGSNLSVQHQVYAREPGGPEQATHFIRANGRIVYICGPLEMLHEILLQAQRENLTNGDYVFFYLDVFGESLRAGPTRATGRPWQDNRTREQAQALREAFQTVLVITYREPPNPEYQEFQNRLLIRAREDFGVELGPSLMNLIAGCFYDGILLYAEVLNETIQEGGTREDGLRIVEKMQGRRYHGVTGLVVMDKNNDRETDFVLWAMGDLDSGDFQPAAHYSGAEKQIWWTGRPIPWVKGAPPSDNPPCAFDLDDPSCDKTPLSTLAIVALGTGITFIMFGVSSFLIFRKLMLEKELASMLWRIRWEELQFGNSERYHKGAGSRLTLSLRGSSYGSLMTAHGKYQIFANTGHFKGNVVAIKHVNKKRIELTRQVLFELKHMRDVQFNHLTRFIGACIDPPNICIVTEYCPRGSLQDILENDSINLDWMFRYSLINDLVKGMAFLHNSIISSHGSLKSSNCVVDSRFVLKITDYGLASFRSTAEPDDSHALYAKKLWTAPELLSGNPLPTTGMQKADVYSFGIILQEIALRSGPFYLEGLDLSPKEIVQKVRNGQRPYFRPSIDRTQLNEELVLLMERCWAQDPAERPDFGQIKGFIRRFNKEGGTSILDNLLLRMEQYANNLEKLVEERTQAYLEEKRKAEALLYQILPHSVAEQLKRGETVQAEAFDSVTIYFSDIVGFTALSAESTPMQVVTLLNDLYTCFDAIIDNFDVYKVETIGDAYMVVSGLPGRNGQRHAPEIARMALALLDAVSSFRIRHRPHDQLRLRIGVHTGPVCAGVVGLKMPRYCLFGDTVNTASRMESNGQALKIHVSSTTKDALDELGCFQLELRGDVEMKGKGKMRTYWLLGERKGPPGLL
# Parathyroid hormone/parathyroid hormone-related peptide receptor (Homo sapiens), sequence (Q03431 whole entry, looked up): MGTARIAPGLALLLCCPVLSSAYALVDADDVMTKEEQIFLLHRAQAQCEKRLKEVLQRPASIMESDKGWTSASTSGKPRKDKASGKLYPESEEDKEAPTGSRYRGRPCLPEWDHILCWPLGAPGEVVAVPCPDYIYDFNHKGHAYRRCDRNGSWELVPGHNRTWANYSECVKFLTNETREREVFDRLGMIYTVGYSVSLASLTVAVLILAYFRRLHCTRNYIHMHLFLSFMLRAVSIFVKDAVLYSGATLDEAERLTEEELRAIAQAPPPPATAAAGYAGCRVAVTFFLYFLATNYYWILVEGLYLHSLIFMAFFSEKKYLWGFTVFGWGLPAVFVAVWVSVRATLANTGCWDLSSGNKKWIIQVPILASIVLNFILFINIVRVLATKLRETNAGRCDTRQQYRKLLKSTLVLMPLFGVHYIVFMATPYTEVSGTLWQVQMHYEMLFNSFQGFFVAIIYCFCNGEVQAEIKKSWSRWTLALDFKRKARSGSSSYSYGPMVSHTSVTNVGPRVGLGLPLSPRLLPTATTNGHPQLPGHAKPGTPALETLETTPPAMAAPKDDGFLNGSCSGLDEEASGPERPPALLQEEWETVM
# T1 sequence (P78324 whole entry, looked up, the tested form may be a part): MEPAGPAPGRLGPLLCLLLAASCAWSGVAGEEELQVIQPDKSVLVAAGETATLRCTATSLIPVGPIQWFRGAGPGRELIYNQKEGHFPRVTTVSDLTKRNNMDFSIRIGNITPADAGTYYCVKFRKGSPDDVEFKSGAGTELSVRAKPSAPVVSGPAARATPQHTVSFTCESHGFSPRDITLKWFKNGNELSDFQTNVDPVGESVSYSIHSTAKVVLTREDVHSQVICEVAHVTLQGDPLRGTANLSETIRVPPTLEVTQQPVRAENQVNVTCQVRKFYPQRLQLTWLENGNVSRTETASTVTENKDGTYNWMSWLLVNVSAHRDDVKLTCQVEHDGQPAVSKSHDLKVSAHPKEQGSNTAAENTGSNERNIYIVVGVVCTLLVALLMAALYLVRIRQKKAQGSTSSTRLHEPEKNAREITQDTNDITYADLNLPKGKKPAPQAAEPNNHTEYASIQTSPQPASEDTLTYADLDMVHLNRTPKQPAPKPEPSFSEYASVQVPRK
# T1 sequence (Q08722 whole entry, looked up, the tested form may be a part): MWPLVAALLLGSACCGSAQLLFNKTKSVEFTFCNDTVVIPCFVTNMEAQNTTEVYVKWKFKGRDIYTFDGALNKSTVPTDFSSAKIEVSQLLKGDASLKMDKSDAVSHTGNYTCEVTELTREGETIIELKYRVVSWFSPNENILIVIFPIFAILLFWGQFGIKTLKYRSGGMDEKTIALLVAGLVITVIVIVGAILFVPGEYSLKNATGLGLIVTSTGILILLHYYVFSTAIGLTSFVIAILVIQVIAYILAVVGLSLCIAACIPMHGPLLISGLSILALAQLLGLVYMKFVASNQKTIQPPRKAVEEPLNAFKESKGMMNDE
Compound,Potency [1],Potency [2],Potency [3],Potency [4],Potency [5],outcome [6],Potency [7],outcome [8],Potency [9],Potency [10],Potency [11],Potency [12],Potency [13],Potency [14],Potency [15],Potency [16],Potency [17],Potency [18],Potency [19]
COC(=O)[C@@H](N)CCCN=C(N)N[N+](=O)[O-],inactive,inactive,inactive,inactive,inactive,inactive,inactive,inactive,inactive,inactive,inactive,6.62 µM (active),inactive,,,,,,
CC(O)=C(C#N)C(=O)Nc1cc(Br)ccc1Br,inactive,,,,inactive,,,,inactive,inactive,,0.332 µM (active),inactive,inactive,inactive,inactive,inactive,inactive,
COc1ccc2c(c1)CN(C)CC2c1ccc(Cl)c(Cl)c1 (stereo not given),inactive,,,,inactive,,,,inactive,inactive,18.7 µM (active),18.7 µM (active),,inactive,inactive,7.69 µM (active),inactive,,
Cc1c(C(=O)c2cccc3ccccc23)c2cccc3c2n1[C@H](CN1CCOCC1)CO3,7.43 µM (active),,inactive,inactive,,,,inactive,,inactive,14.8 µM (active),10.5 µM (active),,,,,,23.5 µM (active),23.5 µM (active)
Oc1ccc2c3c1O[C@H]1c4[nH]c5c(c4C[C@@]4(O)[C@@H](C2)N(CC2CC2)CC[C@]314)C[C@@]1(O)[C@H]2Cc3ccc(O)c4c3[C@@]1(CCN2CC1CC1)[C@H]5O4,inactive,inactive,inactive,inactive,inactive,,inactive,inactive,inactive,inactive,,inactive,inactive,inactive,inactive,inactive,inactive,inactive,inactive
CC(C)N(CCNC(=O)CN1CCCC1=O)C(C)C,inactive,,,,inactive,,,,inactive,inactive,,inactive,inactive,inactive,inactive,inactive,inactive,inactive,
COC1=C[C@@H]2[C@@H]3Cc4ccc(OC)c(O)c4[C@]2(CCN3C)CC1=O,inactive,,,,inactive,,,,6.11 µM (active),inactive,,13.2 µM (active),,inactive,19.3 µM (active),19.3 µM (active),21.7 µM (active),1.48 µM (active),
CCCN1CCO[C@@H]2c3cc(O)ccc3OC[C@@H]21,inactive,,,,inactive,,,,inactive,inactive,,,21.7 µM (active),inactive,inactive,inactive,inactive,,inactive
O=c1[nH]c2ccccc2n1C1CCN(Cc2ccc(-c3[nH]c4cc5ncnc5cc4nc3-c3ccccc3)cc2)CC1,inactive,,,,18.7 µM (active),,,,inactive,inactive,3.32 µM (active),0.833 µM (active),,inactive,,,inactive,,inactive
